# In the library only some 11% were active in any assay of this set; here they are far more common.
# HPGD inh = HPGD (human) dehydrogenase inhibition; P15428; purified HPGD, NADH fluorescence kinetic, PGE2 substrate; Potency, µM, without a hit: at the top dose activity change, negative = inhibition, usual class: inhibitors; 4.3% of 150,000 active; note: potency is the fitted concentration of half-maximal effect
#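 NADH formation kinetics: reaction with 30 uM PGE2 and 1 mM NAD+ (final), 20 nM enzyme, Tris-HCl pH 8 with Tween 20, after 15 min compound preincubation at room temperature. Fluorescence change, last versus first of five reads.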
# PNC assembly inh = perinucleolar compartment assembly inhibition; AID 2417; PC3M PTB-GFP, PNC prevalence imaging, 16 h; hits give low values; activity change (PNC), negative = inhibition, % at 10 µM; 3.1% of 140,000 active;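 active = readout at or below -70, meaning at least 70% loss of cells showing the perinucleolar compartment, a nuclear body marking cancer cells; inconclusive = readout between -30 and a set limit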;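 note: plate controls were DMSO wells for no effect and camptothecin positive control wells for full effect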
#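 Read-out is percentage of cells bearing a perinucleolar compartment, from automated 20x imaging of fixed, Hoechst-stained PC3M PTB-GFP cells. Cells were seeded 4 h, then exposed 16 h to compound (23 nl of library stock) in duplicate plates.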
# ALOX12 inhib = 12-hLO (ALOX12) enzyme inhibition. AID 1452. Potency, µM (titrated, usually from 57.1 µM), without a hit: at the highest dose activity change, negative = inhibition, usual class: inhibitors. 0.12% of 150,000 active. purified 12-hLO, xylenol orange hydroperoxide absorbance; active = well fitted curve in the direction sought with a large enough effect; inconclusive = small, poorly fitted or top-dose-only effect, or another doubt; inactive = no such curve, though single readings can be large; an effect the other way counts as inactive or inconclusive; note: potency is the fitted concentration of half-maximal effect; nearly all actives have a fitted effect of over 55% in size
#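 Lipoxygenase turnover measured by absorbance at 573 and 405 nm after Fe-XO development. Human 12hLO 150 nM, arachidonate 40 uM, pH 7.0 Hepes buffer with detergent; 15 min compound preincubation, 30 min reaction.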
# ALDH1A1 inh = blocks purified human ALDH1A1 activity; 7.3% of 220,000 active; Potency, µM (doses to about 75.3 µM), for the others: top-dose activity, negative = inhibition, most hits filed as inhibitors; P00352; AID 1030; Purified ALDH1A1, NADH fluorescence, propionaldehyde substrate;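 note: potency is the fitted concentration of half-maximal effect; plate controls were no enzyme wells and a reference inhibitor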
# Target sequence (P00352 whole entry, looked up): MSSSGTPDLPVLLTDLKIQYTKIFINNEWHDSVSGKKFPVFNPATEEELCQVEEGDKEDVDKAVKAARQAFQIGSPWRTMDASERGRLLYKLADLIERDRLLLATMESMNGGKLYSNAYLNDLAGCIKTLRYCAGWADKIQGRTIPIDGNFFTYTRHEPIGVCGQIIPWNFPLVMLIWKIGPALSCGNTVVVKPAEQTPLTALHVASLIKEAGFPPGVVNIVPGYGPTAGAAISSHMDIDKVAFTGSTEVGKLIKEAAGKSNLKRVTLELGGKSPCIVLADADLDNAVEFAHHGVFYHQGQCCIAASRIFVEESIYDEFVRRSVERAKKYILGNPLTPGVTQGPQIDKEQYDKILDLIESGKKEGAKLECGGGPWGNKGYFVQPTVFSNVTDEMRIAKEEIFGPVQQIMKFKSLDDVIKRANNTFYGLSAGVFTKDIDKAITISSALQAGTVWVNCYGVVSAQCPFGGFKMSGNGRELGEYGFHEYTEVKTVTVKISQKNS
# IMPase cell inh = membrane-permeable compound that blocks inositol monophosphatase. P97697. AID 901. CHO-M1 cells, IP1 accumulation, HTRF TR-FRET ratio. inhibition (IP1 accumulation), % at 46.1 µM. 120,000 tested, under 10 active; active = well fitted curve in the direction sought with a large enough effect in the signal ratio, not every such curve was filed as active; inconclusive = small, poorly fitted or top-dose-only effect, or a change in a side signal; inactive = no such curve, though single readings can be large or run the other way; the % refers to the signal ratio;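 note: cells stimulated with carbachol in lithium chloride buffer; plate controls were DMSO basal wells for no effect and reference inhibitor wells for full effect; higher means more IMPase inhibition seen as more IP1 and lower FRET ratio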
# Target sequence (P97697 whole entry, looked up): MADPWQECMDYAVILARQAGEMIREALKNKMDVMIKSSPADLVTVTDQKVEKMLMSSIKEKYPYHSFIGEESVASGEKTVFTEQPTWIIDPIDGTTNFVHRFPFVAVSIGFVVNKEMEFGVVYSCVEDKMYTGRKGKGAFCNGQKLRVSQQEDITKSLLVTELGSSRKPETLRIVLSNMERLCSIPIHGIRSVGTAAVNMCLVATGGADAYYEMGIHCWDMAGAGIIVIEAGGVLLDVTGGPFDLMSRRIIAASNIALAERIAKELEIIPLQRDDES
#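 In this qHTS, compounds (final up to 46 uM) act on CHO-M1 cells that are then activated through the M1 receptor with carbachol, in pH 7.4 buffer containing 50 mM LiCl, for 30 min. IP1 accumulation is quantified by the IP-One immunoassay.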
# IMPase Li cell = cell-permeable IMPase inhibitors with lithium potentiation; CHO-M1 cells, IP1 TR-FRET (IP-One), carbachol + lithium; Potency, µM (highest dose often 59.4 µM), without a hit: at the highest dose activity, negative = IMPase inhibition, hits mostly inhibitors; 0.35% of 210,000 active; AID 1457; active = well fitted curve in the direction sought with a large enough effect; inconclusive = small, poorly fitted or top-dose-only effect, or another doubt; inactive = no such curve, though single readings can be large; an effect the other way counts as inactive or inconclusive;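 note: IP1 builds up when IMPase is blocked and the TR-FRET signal falls; potency is the fitted concentration of half-maximal effect; plate controls were basal vehicle for no effect and high inhibitor control for full effect; nearly all actives have a fitted effect of over 50% in size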
#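 Concentration–response in CHO-M1 cells, lithium-potentiated; 30 min at 37C. IP1 detected by competitive TR-FRET after 10 min lysis at RT. Hill-fitted AC50.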
# * hit, by the source's call; ? = inconclusive; . = no result given; [ ] = another dose, or the depositor's remark. Unless noted, calls come from the whole dose curve; as a rule, active = well fitted inhibition curve with a large enough effect (not every such curve was filed as active); inconclusive = small, poorly fitted or top-dose-only effect, or another doubt; inactive = no such curve, though single readings can be large or run the other way. Unless noted, % is set by controls: 0 for no effect and ±100 for the full control effect.
SMILES,HPGD inh,PNC assembly inh,ALOX12 inhib,ALDH1A1 inh,IMPase cell inh,IMPase Li cell
COc1cccc(C(=O)NC(=S)Nc2ccc(N3CCCC3)cc2)c1,-22%,-20,16µM*,9.5µM*,-1,3%[38.3 µM]
O=C(NCCCN1CCOCC1)C(=O)N/N=C/c1c(Cl)cccc1Cl,.,.,.,6%,.,5%
CC(C)N1CCC(N2CCN(CCCn3cccn3)CC2CCO)CC1 (centres undefined),.,.,.,-4%,.,1%
COc1ncc2nc(-c3ccc(F)cc3)c(=O)n(Cc3cccs3)c2n1,.,.,.,?,.,3%
CC1=NN(c2ccccc2)C(=O)/C1=C\c1ccc(Br)s1,28µM*,-23,-4%,7.9µM*,.,4%
CN(C)/C=N/C(=S)Nc1ccccc1Cl,.,.,.,2%,.,-11%
Cc1noc(C)c1-c1cncnc1NCc1cccnc1,.,.,.,25µM*,.,14%
Cc1ccc(S(=O)(=O)Nc2ccc(C(N)=O)cc2)cc1[N+](=O)[O-],.,.,.,?,.,2%
COC(=O)NC(c1cccc(F)c1)[C@]1(C(C)=O)CCCC1=O (some centres undefined),.,.,.,0%[13.5 µM],.,.
COc1ccc(CCNC(=S)N2CCC(Cc3ccccc3)CC2)cc1OC,.,.,.,?,.,21%
N#Cc1c(C(F)(F)F)cc(-c2cccs2)nc1SCC(=O)Nc1ccccc1F,.,.,.,.,-15,.
CCC/C=C(\CCC)C(NS(=O)(=O)CC12CCC(CC1=O)C2(C)C)c1ccc(C(=O)OC)cc1 (centres undefined),22µM*,.,-1%,10µM*,.,12%
Cc1ccc(C(NC(=O)N2CCCCC2)=C(Cl)Cl)cc1F,-14%,-6,0%,0.11µM*,.,1%
CCOc1ccc(/C=N/NC(=O)CSc2n[nH]c(=O)[nH]c2=O)cc1OC,.,.,.,8%,.,1%
N#C/C(=C\c1cccc(OC(=O)c2cccs2)c1)C(N)=O,25µM*,?,-3%,-6%,.,2%
CC(C)c1ccc(/C=C/C(=O)N2CCCCCC2)cc1,14µM*,?,-7%,?,.,5%
O=C(N[C@H]1CCCc2ccccc21)O[C@@H]1C(=O)c2cc(Br)ccc2O[C@H]1c1ccc2c(c1)OCO2,-10%,.,.,?,.,25%
CC1CCCCN1CCCNC(=O)c1ccc(Cc2nc3ccccc3[nH]2)cc1 (centres undefined),-2%,.,1%,4%,.,.
CCOC(=O)c1[nH]c(COC(=O)C2CC(=O)N(Cc3ccccc3)C2)c(C(=O)OCC)c1C (centres undefined),28µM*,41,-16%,40µM*,10,45%[38.3 µM]
COc1cc(C(=O)N2CCN(c3cccc(C)c3C)CC2)cc(OC)c1OC,-10%,-122*,-1%,-5%,-9,14%
CC/C(C)=N/O,-3%,.,-1%,15%,.,5%
NC(=O)CN(N=Nc1cccc([N+](=O)[O-])c1)c1cccc([N+](=O)[O-])c1,.,.,.,1.8µM*,.,12%
Cc1cc(NS(=O)(=O)c2ccc(Nc3nc(-c4ccc(O)cc4)cs3)cc2)no1,20µM*,?,-17%,?,-2,17%
COc1cccc(-c2nccc(NCc3cnc(C)cn3)n2)c1,.,.,.,10%,.,5%
CN(Cc1ccccc1)C(=O)c1ccc2c(c1)OCO2,14µM*,43,-2%,-4%,-16,9%
SMILES,HPGD inh,PNC assembly inh,ALOX12 inhib,ALDH1A1 inh,IMPase cell inh,IMPase Li cell
CN(C)c1nc(Oc2ccc(C(=O)OCC(=O)Nc3ccccc3)cc2)nc(N(C)C)n1,-7%,21,0%,0%,19,25%[38.3 µM]
Fc1ccc(C2CCCN2Cc2nc(-c3cnccn3)no2)cc1 (centres undefined),.,.,.,28µM*,.,0%
Nc1ccc(C(=O)OCC(=O)N2CCN(C(=O)c3ccco3)CC2)cc1[N+](=O)[O-],-8%,7,0%,3%,8,-9%
Nc1nonc1-c1nc2ccccc2n1CC(=O)Nc1ccccc1C(=O)O,.,.,.,.,1,.
N#CC(C(=O)OC1CCCCC1)c1nc2ccccc2nc1N1CCOCC1 (centres undefined),-15%,11,-1%,1%,-13,-4%[38.3 µM]
Cc1ccc(C(=O)N/N=C\c2cccn2C)cn1,14µM*,-26,-13%,-4%,?,-3%[38.3 µM]
COc1ccccc1C(=O)CC1(O)C(=O)N(CC(N)=O)c2ccccc21 (centres undefined),.,.,.,.,4,.
Cc1ccc(C(=O)CNc2ccc(C)c(Cl)c2)cc1,-30%,40,5%,10µM*,.,-6%
CC(=O)N(C[C@@H](O)CO)c1c(I)c(C(=O)NC[C@@H](O)CO)c(I)c(C(=O)NC[C@@H](O)CO)c1I,-12%,.,-3%[25.6 µM],14%[20.9 µM],-4[20.6 µM],6%
O=C(O)[C@@H](Br)[C@@H](Br)c1ccccc1[N+](=O)[O-],-3%,.,-3%[11.4 µM],3%[13.5 µM],.,-3%
CC(C)Oc1cccc(C(=O)Nc2ccc(-c3nc4cc(Cl)cc(Cl)c4o3)cc2)c1,.,.,.,.,-13,.
Nc1cc(S(=O)(=O)O)ccc1O,-6%,.,2%,?,.,26%
Cc1[nH]n(-c2ncc(-c3ccccc3)s2)c(=O)c1C(c1ccc(Cl)cc1)C(C#N)C#N (centres undefined),25µM*,12,-3%,28µM*,.,-1%
Cc1cccc(Nc2nnc(-n3nc(C)cc3C)c3ccccc23)c1,.,.,.,.,-4,.
Cc1cc(C(F)(F)F)nc(SCCN2CCOCC2)c1C#N,.,.,.,22µM*,.,11%
Cc1nc2cnc(N3CCN(C)CC3)nc2n(C)c1=O,.,.,.,?,.,1%
COc1cc(C2=NOC(C(=O)NCc3cccs3)C2)cc(OC)c1OC (centres undefined),-20%,-104*,10%,-10%,2,29%[38.3 µM]
CCc1nc(SCC(=O)Nc2nnc(CC(C)C)s2)n[nH]1,.,.,.,?,.,7%
N#CCCn1c(=O)c(-c2ccc(F)cc2)nc2cnc(Oc3ccccc3)nc21,-10%,.,7%,?,.,2%
Nn1cnnc1SC1CCCCC1NS(=O)(=O)c1ccccc1 (centres undefined),-6%,?,8%,10µM*,0,33%[38.3 µM]
Cn1c(=O)c2c(ncn2CCO)n(C)c1=O,-13%,.,2%,4%,3[20.6 µM],16%
CC(=O)C1=C(C)NC(SCC(=O)c2ccccc2)=C(C#N)C1c1ccco1 (centres undefined),32µM*,11,-18%,20µM*,5,2%[38.3 µM]
FC(F)Sc1ccc(N=C2NN=C(c3ccc4c(c3)OCCO4)CS2)cc1,-8%,21,-20%,?,-2,-8%[38.3 µM]
N#Cc1ccc(CSc2nc(-c3cccs3)c3c(c2C(=O)O)CCCC3)cc1,18µM*,.,-5%,?,.,.
CSC1=C(C#N)C(c2ccccc2)C(C(C)=O)=C(C)N1 (centres undefined),.,.,.,-2%,.,7%
O=C(CSc1nc2c(c(C(F)(F)F)n1)CCc1ccccc1-2)NCc1ccc(F)cc1,-8%,-119*,-4%,-2%,0,1%
Cc1cc(C)n(CCc2nc(-c3ccc(F)cc3)cs2)n1,25µM*,50,-1%,3%,.,-5%
